These results are taken from PubChem BioAssay AID651871 (Sanford-Burnham Center for Chemical Genomics, 2012).

The structures appear in SMILES notation. “And” between values parts separate entries of the source, which are not always exact repeats. Identical values can stand only once.

This test concerns H9c2. In words: protection of cardiomyocytes from stress damage, SAR follow-up, cell-based, panel, H9c2 and HL-1, ATP luminescence, set 2 (AID 651871).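 Further: cells exposed to stressor for 2 h before ATP readout; reference of the scale not given here.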 The note with it: H9c2/HL-1 cardiomyocytes, 2-deoxyglucose stress, with 2-deoxyglucose; run 13, at 79 µM (top of the series).
For `CCOC(=O)c1cccc(NC(=O)CNC(=O)c2cc(-c3cc(OC)c(OC)c(OC)c3)nc3ccccc23)c1`, the activity (protection/inhibition) amounted to 92.9%.
Take `COc1ccc2nc(-c3cc(OC)c(OC)c(OC)c3)cc(C(=O)NCC(=O)Nc3ccc(C(C)=O)cc3)c2c1`: the activity (protection/inhibition) came out at 86.7%.
For the compound `COc1ccc2c(c1OC)C(=O)N1c3ccccc3C(=O)N(Cc3cccc(Cl)c3Cl)C21` (stereo not drawn), the activity (protection/inhibition) was 81.4% and 89.7% and -5.69%.
